# In PubChem BioAssay (Tox21):
# Records with an inconclusive call do not appear. Activity calls are given as the source filed them. Calls follow the shape of the dose curve; as a rule, active = well fitted cell-killing curve with a large enough effect in the repeat runs; inconclusive = weak or mixed curves, or effect the other way; inactive = no such curve, though single readings can be large or run the other way.
# Assay: qHTS assay to identify small molecule agonists of the estrogen receptor alpha (ER-alpha) signaling pathway in the presence of an antagonist - cell viability counter screen (AID 1259386);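 also: cells exposed to compounds for 22 h at 37 °C before the viability read; nearly all actives have a fitted effect of over 30% in size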
# Details: VM7Luc4E2 viability, CellTiter-Fluor fluorescence, 22 h; series mostly up to 92.4 µM; activity change, negative = cytotoxicity: at the top concentration
# Text: National Center for Advancing Translational Sciences [NCATS]
# NIH Chemical Genomics Center [NCGC]
# U.S. Environmental Protection Agency [EPA]
# National Institutes of Environmental Health Sciences [NIEHS]
# National Toxicology Program [NTP]
# U.S. Food and Drug Administration [FDA]
# Estrogen receptor (ER), a member of nuclear hormone receptor plays an important role in development, metabolic homeostasis and reproduction. Two subtypes of ER, ER-alpha and ER-beta, have similar expression patterns with some uniqueness in both types. Endocrine disrupting chemicals (EDCs) and their interactions with steroid hormone receptors like ER causes disruption of normal endocrine function. Therefore, it is important to understand the effect of environmental chemicals in ER signaling pathway. For identifying ER agonists, VM7Luc4E2 cell line has been used in the current assay.
# VM7Luc4E2 cell line (provided by Denison MS, University of California) endogenously expresses full-length ER-alpha and is stably transfected with a plasmid containing four estrogen responsive elements (ERE) upstream of a luciferase reporter gene. This current screening for measuring luciferase reporter gene activity using VM7Luc4E2 cells against Tox21 10K library collection is a confirmation study on agonist mode screening in presence of ER-antagonist (ICI-182,780) at 10.0nM final concentration. The cytotoxicity of the compounds was tested in parallel by measuring the cell viability using CellTiter-Fluor assay system (Promega, Madison, WI) in the same wells.
# Tox21 Assay Protocol Summary:
# VM7Luc4E2 cells were cultured in phenol red free assay medium containing 10% charcoal stripped FBS for 5 days prior to the assay. The cells were dispensed at 4,000 cells in 4uL of assay medium per well into white wall/solid-bottom 1536-well plates (Corning Life Sciences, Corning, NY) using a Multidrop Combi (Thermo Fisher Scientific Inc., Waltham, MA) dispenser. After the assay plates were incubated at 37C and 5% CO2 for 24hr, 1uL of 10.0nM (final concentration) ICI-182,780 or assay buffer was added using two separate tips of Flying Reagent Dispenser (FRD, Aurora Discovery, San Diego, CA). Then 23nL of compounds dissolved in DMSO at 15 concentrations and positive controls or DMSO only was transferred to the assay plates by a Pintool station (Wako, San Diego, CA). The assay plates were incubated at 37C and 5% CO2 for 22hr. After 21hr incubation at 37C, 1uL/well CellTiter-Fluor reagent (Promega Corporation, Madison, WI) was added to each well using FRD and after 1hr incubation at 37C and 5% CO2, the fluorescence signal was measured on ViewLux plate reader (PerkinElmer, Shelton, CT).
# % is scaled to controls: 0 for no effect and ±100 for the full control effect; potency is read from the fitted curve at half-maximal effect.
SMILES,"activity change, negative = cytotoxicity",Potency
O=C(Nc1ccccc1-c1ccc(Cl)cc1)c1cccnc1Cl,0.144% (inactive),–
C[C@]12CC[C@@H](O)C[C@@H]1CC[C@@H]1[C@@H]2CC[C@]2(C)C(=O)CC[C@@H]12,-1% (inactive),–
OCC(c1ccc(Cl)cc1)c1ccc(Cl)cc1,2.02% (inactive),–
Nc1ccc([N+](=O)[O-])cc1,–,27.3 µM (active)
O=[N+]([O-])c1c(Cl)c(Cl)cc(Cl)c1Cl,3.85% (inactive),–
Clc1ccccc1-c1ccccc1Cl,0.581% (inactive),–
ClC1=C(Cl)[C@]2(Cl)[C@@H]3[C@@H](Cl)[C@H]4O[C@H]4[C@@H]3C1(Cl)C2(Cl)Cl,-1.51% (inactive),–
COc1cc(OC)c(OC)cc1C=O,1.83% (inactive),–
c1ccc2c(c1)Sc1ccccc1N2CC1CN2CCC1CC2 (stereo not drawn),1.85% [at 42.5 µM] (inactive),–
OC(Cc1ccccc1Cl)(Cn1[nH]cnc1=S)C1(Cl)CC1 (stereo not drawn),-5.35% (inactive),–
CCOC(=O)C(O)(c1ccc(Cl)cc1)c1ccc(Cl)cc1,–,inactive
CNC(=O)Oc1cc(C)c(SC)c(C)c1,-0.156% (inactive),–
ClC(Cl)=C(c1ccc(Cl)cc1)c1ccccc1Cl,-4.2% (inactive),–
CN1CSC(=S)N(C)C1,-12.2% (inactive),–
O=S(=O)(C(Cl)(Cl)Cl)C(Cl)(Cl)Cl,0.468% (inactive),–
Cc1ccc(N(SC(F)(Cl)Cl)S(=O)(=O)N(C)C)cc1,-13.8% (inactive),–
CC(c1ccccc1)(c1ccc(O)cc1)c1ccc(O)cc1,-11.5% (inactive),–
CCN(CC)C(=O)Cl,2.17% (inactive),–
CO/C=C(/C(=O)OC)c1ccccc1Oc1cc(Oc2ccccc2C#N)ncn1,–,21.7 µM (active)
Oc1c(I)cc(I)cc1I,-9.66% (inactive),–
Cc1ccc2nc3sc(=O)sc3nc2c1,-6.53% [at 19 µM] (inactive),–
O=C(c1ccccc1)C(Cl)Cl,-3.53% (inactive),–
O=C1C(I)=CC(=C(c2cc(I)c(O)c(I)c2)c2ccccc2C(=O)O)C=C1I,0.627% [at 42.5 µM] (inactive),–
